# HTR5A inv ag: inverse agonist of human HTR5A in OPRM1-OPRD1 counter-screen; hit rate 0.083% among 340,000; inhibition, % at 9.3 µM; P47898; HTR5A cell line, luminescence, inverse agonism; in the data active means inhibition mostly above about 23%, no sharp cut-off; inactive means mostly below about 18%;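 further: 0% = cells with DMSO and 100% = no-cell wells with DMSO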
# HTR5A ag ctr: activates human HTR5A in OPRM1-OPRD1 agonist counter-screen | P47898 | hit rate 0.61% among 340,000 | activation, % at 9.3 µM | AID 504692 | HTR5A agonist assay, luminescence, cell-based; in the data active means activation mostly above about 9.5%, no sharp cut-off; inactive means mostly below about 7.6%;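 further: 0% = cells with vehicle only and 100% = reference agonist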
# m5-HT2A agonist: mouse HTR2A agonism via beta-arrestin recruitment; P35363; CHO-K1 mHTR2A beta-arrestin complementation, luminescence; percent of 30 µM serotonin response; activation, % at 7.6 µM; hit rate 0.66% among 360,000; AID 624169;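 active means activation above a run cutoff, the mean activation of all tested compounds plus 3 SD, cut at about 14% in these data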;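 further: 0% = plate median of compound wells and 100% = 30 µM serotonin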
# MOR-DOR ag-1: agonists of human mu-delta opioid receptor heterodimerization. P35372+P41143. cells, OPRM1-OPRD1 heterodimerization, luminescence. activation, % at 9.3 µM. hit rate 0.3% among 340,000. AID 504326;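 further: 0% = vehicle-treated cells and 100% = reference agonist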
# OPRM1-OPRD1 inv: inverse agonist of human OPRM1-OPRD1 heterodimerization | cell-based MOR-DOR heterodimer luminescence, inverse agonism | inhibition, % at 9.3 µM | hit rate 0.21% among 340,000 | AID 504357; in the data active means inhibition above about 22%, passing the limit was not always enough;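 further: 0% = cells with DMSO and 100% = wells without cells with DMSO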
# MOR-DOR ag-2: counter-screen for HTR5A agonists: OPRM1-OPRD1 heterodimerization agonism; shares compounds with HTR5A ag ctr; AID 504913; hit rate 13% among 800; activation, % at 9.3 µM; U2OS counter-screen cells, complementation luminescence, 3 h
# HTR5A ag conf: confirmation of human HTR5A agonists | hit rate 17% among 800 | AID 504915 | HTR5A agonist cell assay, luminescence | shares compounds with HTR5A ag ctr | activation, % at 9.3 µM; in the data active means activation above about 17%;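 further: 0% = cells with vehicle only and 100% = full reference agonist response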
# OPRM1 ag: activates human mu opioid receptor in HTR2A counterscreen; activation, % at 9.3 µM; hit rate 5.3% among 2,300; U2OS OPRM1 beta-arrestin PathHunter, luminescence; DMSO 0%, DAMGO 9.3 µM 100%; shares compounds with m5-HT2A agonist;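 active means mean activation above the mean of DMSO-only wells plus 3 SD, cut at about 0.5% in these data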
# Target sequence (P35372 whole entry, looked up): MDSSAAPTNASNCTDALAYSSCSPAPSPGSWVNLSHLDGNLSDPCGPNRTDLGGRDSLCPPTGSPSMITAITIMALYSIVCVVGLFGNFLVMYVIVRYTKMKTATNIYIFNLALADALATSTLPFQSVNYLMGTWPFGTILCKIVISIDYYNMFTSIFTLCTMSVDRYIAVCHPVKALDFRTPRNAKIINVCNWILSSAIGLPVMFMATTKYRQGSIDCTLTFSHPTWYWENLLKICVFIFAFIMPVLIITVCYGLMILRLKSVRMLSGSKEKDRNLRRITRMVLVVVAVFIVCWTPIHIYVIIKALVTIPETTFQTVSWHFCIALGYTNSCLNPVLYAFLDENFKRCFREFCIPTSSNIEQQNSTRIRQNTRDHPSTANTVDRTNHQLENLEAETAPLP
# m5-HT2A ag conf: mouse HTR2A agonism confirmed | shares compounds with m5-HT2A agonist | CHO-K1 PathHunter beta-arrestin recruitment, luminescence; DMSO 0%, 30 µM serotonin 100% | activation, % at 7.6 µM | hit rate 19% among 2,300 | AID 624381;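 active means mean activation across triplicates above the hit threshold derived in the original primary screen, cut at about 15% in these data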
# An asterisk follows results filed as active; . = no result given. Shown are actives, neighbours in structure and some others; about 1.6% of the full set was active somewhere. Unless noted, no stated cut-off is given here; in the data, active means activation above about 18%; inactive means the rest.
SMILES,HTR5A inv ag,HTR5A ag ctr,m5-HT2A agonist,MOR-DOR ag-1,OPRM1-OPRD1 inv,MOR-DOR ag-2,HTR5A ag conf,OPRM1 ag,m5-HT2A ag conf
CSc1ccccc1OCc1cc(C(=O)N2CCC[C@H]2C(N)=O)no1,10,-3,15*,-2,13,.,.,0,3
CCOc1ccc(NC(=S)N2CCC(NC(=O)C3CCCCC3)CC2)cc1,8,-3,-1,0,4,.,.,.,.
CCCN1C[C@H](CSC)C[C@@H]2c3cccc4[nH]cc(c34)C[C@H]21,-323,90*,113*,2,-12,38*,0,0,160*
O=C(Nn1cnnc1)c1ccccc1CCc1ccccc1,-22,5,8,-2,10,.,.,.,.
CC(C)(C)OC(=O)NCc1ccc(CNC(=O)c2[nH]cnc2C(=O)N[C@@H](Cc2ccccc2)C(=O)OCc2ccccc2)cc1,-8,9,7,6,-32,.,.,.,.
N#CC1=C(SCC(=O)NC2CC2)NC(=O)C(C#N)C12CCCCC2 (stereo not drawn),7,2,5,0,-2,.,.,.,.
Cc1ccc(C(=O)NC2CC(C)(C)NC(C)(C)C2)cc1S(=O)(=O)N1CCCCC1,13,-5,-3,-2,11,.,.,.,.
COc1ccc(CN2C3CCCC2CC(NC(=O)Nc2ccccc2)C3)cc1 (stereo not drawn),6,-2,2,0,-2,.,.,.,.
CC[C@]12c3[nH]c4cc(CCC(=O)N(C)C)ccc4c3CCN1C(=O)[C@@H](CC(=O)NCCc1ccccn1)C[C@@H]2C(=O)N1CCN(C(=O)c2ccco2)CC1,0,0,1,-2,9,.,.,.,.
Cc1ccc2c(cnn2C(=O)CCC(=O)NCc2ccccc2Cl)c1,-2,3,19*,-1,6,.,.,0,-1
CCSc1nnc(CSc2ncccn2)n1C,-4,2,3,-1,6,.,.,.,.
COc1ccc(-c2csc(NC(=O)c3ccccc3NS(=O)(=O)c3ccc(F)c(F)c3)n2)cc1,-1,15*,18*,-1,5,24*,8,0,24*
c1ccc(Cc2nnc(-c3ccccc3)o2)cc1,-47,16*,1,16,-87,5,1,.,.
CCOc1ccc(N2C(=O)CC(NCCc3c[nH]c4ccccc34)C2=O)cc1 (stereo not drawn),-162,71*,19*,-1,6,17,2,0,-2
CCOC(=O)c1c(C)[nH]c(O)c1C=Nc1ccc(C(F)(F)F)cc1,-50,-2,0,13,-65,.,.,.,.
Cc1ncccc1C(=O)N1CCCC(c2cc(C(=O)Nc3ccc(C(C)(C)C)cc3)no2)C1 (stereo not drawn),.,.,-3,.,.,.,.,.,.
O=C1c2ccccc2C(=O)N1CCc1c[nH]c2ccc(O)cc12,-100,24*,18*,-2,9,3,5,-1,-5
COc1ccc(CC(=O)Nc2ccc(-c3noc(-c4ccccc4OC)n3)cc2)cc1,-58,23*,18*,3,-18,221*,-6,3.0*,10
CCn1c(N2CCN(S(=O)(=O)c3ccc(OC)cc3)CC2)nc2ccccc21,-69,18*,17*,-1,4,3,37*,0,44*
O=C(Cc1ccccc1)NCc1ccc2c(c1)OCO2,13,-2,4,-1,7,.,.,.,.
CC(C)N=c1scc(-c2cccs2)n1/N=C/c1ccc(O)c(O)c1O,-8,14*,15*,15,-78,20*,4,1.1*,18*
CC1CCN(CCCNC(=O)CCc2nnc3n(CCc4ccccc4)c(=O)c4ccccc4n23)CC1,-7,3,-8,-2,8,.,.,.,.
O=C1c2cc([N+](=O)[O-])ccc2-c2cc(Br)c(N=C(NO)C(F)(F)F)cc21,-81,21*,-7,6,-27,19*,0,.,.
NC(=O)COC(=O)c1ccc2c(c1)S(=O)(=O)c1ccccc1C2=O,-7,6,6,6,-42,.,.,.,.
O=C(On1c(-c2ccccc2)nc2ccccc2c1=O)c1ccco1,-23,3,-4,0,-1,.,.,.,.
SMILES,HTR5A inv ag,HTR5A ag ctr,m5-HT2A agonist,MOR-DOR ag-1,OPRM1-OPRD1 inv,MOR-DOR ag-2,HTR5A ag conf,OPRM1 ag,m5-HT2A ag conf
Cc1cc(C(C)(C)C)c(O)c(C)c1CC1=NCCN1,-232,84*,32*,-1,6,0,86*,-1,41*
S=c1[nH]nc(C2CCCCC2)n1Cc1ccccc1,10,-1,15*,-3,12,.,.,0,-2
O=c1cc(-c2ccc(C(F)(F)F)cc2)oc2ccccc12,-30,10,16*,0,-1,.,.,0,-4
C=CCn1c(Br)nc2c1c(=O)[nH]c(=O)n2C,-47,18*,19*,0,-1,-1,-1,-1,-4
COc1ccc(S(=O)(=O)N2CCOC2CNC(=O)C(=O)NCCc2ccccc2)cc1OC (stereo not drawn),-14,1,3,0,2,.,.,.,.
C=CCN1CCc2c(cc(O)c(O)c2Br)[C@@H](c2ccccc2)C1,-109,57*,61*,9,-49,8,59*,0,141*
CCCCc1c(C)nn(-c2nnc3c4ccccc4n(CC)c3n2)c1C,-25,6,15*,10,-63,.,.,0,5
COc1ccc(NC(=O)Cc2nc3ccccc3[nH]2)cc1,-35,28*,85*,8,-47,3,19*,0,-2
O=S(=O)(NCc1ccc(F)cc1)c1ccc(-n2cccn2)cc1,-3,1,6,0,0,.,.,.,.
Cc1ccccc1NC(=O)C(C)Sc1nnc(CN2CCCC2)n1Cc1ccccc1 (stereo not drawn),.,.,-3,.,.,.,.,.,.
CC1(C)Cc2ccccc2C(C(Cc2ccccc2)C(N)=O)=N1 (stereo not drawn),4,-1,3,1,-6,.,.,.,.
CC(=O)c1cccc(NC(=O)C2CCN(S(=O)(=O)c3ccccc3)CC2)c1,15,5,-6,1,-7,.,.,.,.
O=C1c2cccc3cc([N+](=O)[O-])cc(c23)C(=O)N1c1nncs1,8,2,3,1,-6,.,.,.,.
NNC(=O)C(=O)NCCCN1CCOCC1,-3,0,4,-2,8,.,.,.,.

# Assay outcomes deposited in PubChem BioAssay by The Scripps Research Institute Molecular Screening Center.
